Source: PubChem (National Center for Advancing Translational Sciences (NCATS))
Shiga inhibitor: A qHTS for Small Molecule Inhibitors of Shiga Toxin; Vero cells, Shiga toxin protein synthesis inhibition reporter; inhibition, % at 38.7 µM; 9.2% of 290,000 active; AID 2315, 2010; in the data active = inhibition mostly above about 28%, no sharp cut-off; inactive = mostly below about 43%; also: 0% is about no effect
Cycloheximide cs: Cycloheximide Counterscreen for Small Molecule Inhibitors of Shiga Toxin. cell reporter, cycloheximide protein synthesis inhibition counterscreen. AID 2314, 2010. max response, %. 12% of 300,000 active; in the data active = max response mostly above about 13%, no sharp cut-off; inactive = mostly below about 14%; also: read at 38.3 µM for the half of the compounds with a filed dose; 0% is about no effect
Pf growth 96h: Primary qHTS for delayed death inhibitors of the malarial parasite plastid, 96 hour incubation. P. falciparum luciferase reporter growth, 96 h. Potency, µM (titrated, usually from 28.7 µM), inactives show at the top dose activity change, negative = inhibition, usual class: inhibitors. 6.9% of 320,000 active. AID 504834, 2011; also: potency is read from the fitted curve at half-maximal effect; % is scaled to controls: 0 for no effect and ±100 for the full control effect
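Erythrocytes infected with luciferase-expressing P. falciparum were dispensed at 2% hematocrit and 0.05% parasitemia (final), then incubated with compounds 96 hours at 37 C in 5% CO2. Luminescence after detection reagent addition reported growth.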
Pf growth 48h: Primary qHTS for delayed death inhibitors of the malarial parasite plastid, 48 hour incubation | P. falciparum luciferase growth in erythrocytes, 48 h | Potency, µM (highest dose often 28.7 µM), without a hit: top-dose activity change, negative = inhibition, most hits filed as inhibitors | 5.9% of 310,000 active; also: potency is read from the fitted curve at half-maximal effect; % is scaled to controls: 0 for no effect and ±100 for the full control effect
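Luciferase-expressing parasites in RBCs, 2% Hct / 0.1% parasitemia final; RPMI 1640 + 0.5% Albumax; 37 C, 5% CO2, one generation; luminescence read-out, lower signal = inhibition.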
The depositor's hits bear a star; ? = inconclusive; · = not tested or not shown; + = active, no number; [ ] = another dose, or the depositor's remark. Compounds with a hit are over-represented: about 21% of the library has one in this group of screens. Unless noted, calls follow the shape of the dose curve; as a rule, active = well fitted inhibition curve with a large enough effect; inconclusive = small, poorly fitted or top-dose-only effect, or another doubt; inactive = no such curve, though single readings can be large or run the other way.

SMILES | Shiga inhibitor | Cycloheximide cs | Pf growth 96h | Pf growth 48h
COc1ccc(CCNC(=O)c2cccc(S(=O)(=O)NC(C)c3ccccc3)c2)cc1 (stereo not given) | · | · | -23% | ?
CC(C)c1ccc(NC(=O)CSc2nc(=O)n(CCCN3CCOCC3)c3c2CCC3)cc1 | · | · | ? | -13%
Fc1cnc(N/N=C/c2ccc(-c3ccc(Br)cc3)o2)nc1N1CCOCC1 | 58* | 34* | 5.9µM* | ?
Cc1ccc(N2CC(=O)Nc3c(oc4nc(-c5ccccc5)cc(C)c34)C2=O)cc1 | -26 | 2 | -24% | ?
CC1C(c2ccccc2)N(C)C(c2ccccc2)CC1(O)c1ccc(F)cc1 (stereo not given) | 18 | -4 | 20% | ?
Cc1sc(NC(=O)C2=COCCO2)nc1-c1ccc(Cl)cc1 | · | · | 23% | 19%
CCC(C(=O)OCC(=O)N(CC)c1c(N)n(Cc2ccccc2)c(=O)[nH]c1=O)c1ccccc1 (stereo not given) | · | · | ? | -27%
Cc1ccc(C(=O)O)cc1NC(=S)NC(=O)c1ccc(COc2ccccc2)cc1 | -29 | 2 | 24% | 1%
Cc1cccc(CNC(=O)C2CCC(=O)N(C3CC3)C2)c1 (stereo not given) | -12 | 11 | 36% | 12%
Nc1nnc(-c2cn(-c3ccccc3)nc2-c2ccccc2)o1 | 16 | 11 | -16% | ?
CCN(CC)S(=O)(=O)c1cccc(-n2c(O)c(C=Nc3ccccc3C(=O)O)c3ccccc3c2=O)c1 | 1 | 0 | 7.4µM* | 13µM*
Cc1ccc(C(c2c(C)n(C)n(-c3ccccc3)c2=O)c2c(C)n(C)n(-c3ccccc3)c2=O)s1 | 25 | 1 | ? | ?
[O-]/[N+](=C/c1ccco1)c1ccccc1 | 40 | 23* | ? | 15%
COc1cccc(NC(=O)CCN2CCN(c3ccccc3F)CC2)c1 | 28 | -2 | 12µM* | 18%
O=C(NCc1ccccc1)c1ccc(Cl)cc1 | 12 | 17 | -1% | 40%
Cc1ccc(C(=O)OCC(=O)N2CCOCC2)cc1 | 50* | 27* | 111% | 145%
CC1(C)CC(=O)C2=C(C1)OC1OC(=O)CC21C (stereo not given) | 12 | 2 | 46% | 20%
CC(C)CC(=O)Nc1nc2ccc(S(C)(=O)=O)cc2s1 | 67* | 17* | ? | -11%
Oc1ccccc1CN(CCc1ccccc1)Cc1ccccc1 | · | 4 | ? | ?
COCCn1c(C)cc(C2=NNC(=Nc3ccccc3F)SC2)c1C | 104* | 95* | 3.7µM* | ·
C/C=C(\C)C(=O)O[C@@H]([C@H](O)c1cc2ccc(=O)oc2cc1OC)C(C)(C)O | · | · | 49% | 37%
Fc1ccc(N=C2NN=C(c3cc(F)ccc3F)CS2)cc1 | 69* | 54* | ? | 0%
Cc1ccccc1C(=O)Nc1ccc(-c2nc3ccc(C(=O)c4ccccc4)cc3[nH]2)cc1 | 17 | 19 | ? | 8.3µM*
CCNC(=S)NCc1ccco1 | 11 | -3 | ? | 4%
O=C(Nc1ccc(F)cc1F)c1cc2n(n1)C(C(F)(F)F)C1CCCCC1N2 (stereo not given) | 84* | 30* | -14% | 16%
SMILES | Shiga inhibitor | Cycloheximide cs | Pf growth 96h | Pf growth 48h
CC(=O)OC1C(OC(C)=O)N(C(C)=O)C(=O)N1C(C)=O (stereo not given) | -8 | -1 | 9.3µM* | -4%
COc1ccc(-c2cn(-c3ccc(C)c(Cl)c3)c(=S)[nH]2)cc1OC | 18 | 1 | 63% | 10µM*
O=C(c1ccco1)N1CCN(c2c([N+](=O)[O-])nn(-c3ccc(Cl)cc3)[n+]2[O-])CC1 | -9 | 9 | 0% | 9%
O=C1C(=O)N(CCS(=O)(=O)c2ccccc2)c2ccc(F)cc21 | 6 | 2 | 9.3µM* | ?
CCC(=O)Nc1sc2c(c1C#N)CCCCC2 | 72* | 36* | · | 58%
CCc1ccc(NC(=O)CCn2nc(C)c(S(=O)(=O)N3CCCCC3)c2C)cc1 | -8 | -5 | 31% | 9%
CCN(CC)CC(=O)c1c[nH]c2ccc(C)cc12 | -6 | -4 | 50% | ?
COc1ccccc1C(=O)Nc1nc(-c2cccs2)c(NC(C)=O)s1 | 57* | 30* | 330% | 91%
CN(Cc1cccc(Cl)c1Cl)C(=O)c1ccc(NC(=O)CC#N)cc1 | -8 | -6 | 15µM* | -27%
O=C(Nc1ccc2c(c1)OCO2)Nc1ccc2c(c1)OCO2 | 75* | 29* | 48% | 63%
CC(=O)Nc1cc(C(=O)N2CCN(C)CC2)ccc1S(=O)(=O)c1ccc(C)cc1 | 26 | -3 | -26% | ·
COc1cccc(OCc2nnc(SCC(=O)NNC(=O)C3CCCCC3)n2C)c1 | 11 | -5 | 13µM* | -8%
Cc1cccc(N=C2NN=C(c3ccccc3F)CS2)c1C | 51* | 34* | 0% | -31%
CC(C)NC(=O)/C(=C/c1cn(-c2ccccc2)nc1-c1cccc([N+](=O)[O-])c1)NC(=O)c1ccccc1 | -15 | -7 | -19% | 10%
COC(=O)c1ccc(NC(=O)c2ccc(NC(=O)C3CCCO3)cc2)cc1 (stereo not given) | -13 | 7 | 1% | ?
COc1cc(NC(=S)NC(=O)c2ccccc2C)ccc1NC(=O)c1cccs1 | 6 | -1 | -29% | ?
Cc1csc(NC(=O)c2ccc(C)o2)n1 | + | 59* | 0% | 170%
COc1cc(NC(=S)NC(=O)c2c(OC)cccc2OC)ccc1NC(=O)c1cccs1 | -24 | -2 | 9% | 5.2µM*
COC(=O)C1C(=O)C2=C(CC1C)NC(C)=C(C(=O)OC1CCCCC1)C2c1ccc(N(C)C)cc1 (stereo not given) | 16 | 6 | 37% | 5.9µM*
Nc1nnc(-c2ccc(Cl)c(Cl)c2)s1 | 21 | 25* | 4% | 24%
CCOC(=O)N1CCN(C/C(Cl)=C/c2ccccc2)CC1 | 20* | 14* | -30% | 40%
CC(O)CNCc1ccc(-c2ccccc2)cc1 (stereo not given) | -12 | -1 | -11% | -5%
CCCCS(=O)CC(CS(=O)CCCC)OC(=O)c1ccccc1 (stereo not given) | -22 | -2 | 6.6µM* | 3%
Cc1ccc2nc(NC(=O)COC(=O)c3ccccn3)sc2c1 | 119* | 36* | 147% | 167%
C/C(CC(=O)Nc1c(C)cc(C)cc1C)=N\NC(=O)OC(C)(C)C | 79* | 25* | ? | -15%
SMILES | Shiga inhibitor | Cycloheximide cs | Pf growth 96h | Pf growth 48h
O=C(c1ccccc1)c1ccc(-c2ccc(O)cc2)cc1 | 68* | 40* | 127% | 90%
CC1CC2(O)c3no[n+]([O-])c3CCC2N1O (stereo not given) | -2 | -4 | 10µM* | 13%
CCNC(=S)/N=C(\N)Nc1nc(C)c2cc(C)ccc2n1 | 88* | 43* | 9% | ?
O=C(CSc1nnc(-c2ccc(C(F)(F)F)cn2)o1)Nc1cccc(Cl)c1 | 56 | 17* | 55% | 115%
Cc1cc(SCc2sc(-c3ccc(C(F)(F)F)c(F)c3)nc2C)ccc1OCC(=O)O | -10 | 15 | · | ·
O=C(N=C1SC2CS(=O)(=O)CC2N1CCc1ccccc1)C1CC1 (stereo not given) | 2 | 3 | 37% | 0%
CCCCC1CCC(C(=O)N(CC(C)C)c2c(N)n(Cc3ccccc3)c(=O)[nH]c2=O)CC1 (stereo not given) | · | · | 10µM* | ?
Cc1nn(-c2ccc(N3CCOCC3)nn2)c(C)c1CCC(=O)Nc1ccccc1 | 20 | 26* | -14% | 34%
N#Cc1ccsc1NC(=O)C1CCCN1S(=O)(=O)c1cccs1 (stereo not given) | · | · | -16% | ?
